Measurements taken from PubChem BioAssay (NCI).
Compounds without any hit were thinned out: in the full panel of roughly 79,000, 15% have a hit. Rule as the data show it: active = growth inhibition above about 70%; inactive = the rest.

Legend:
[1] = NCI Yeast Anticancer Drug Screen. Data for the rad50 strain (AID 155);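 also: 0% = growth of vehicle-only cultures of the same strain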; settings: S. cerevisiae rad50 strain growth inhibition; at 50.0 µM; active compounds read high
Summary of the method: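 Growth of the mutant yeast was measured after compound exposure and referenced to vehicle-treated cultures.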

[2] = NCI Yeast Anticancer Drug Screen. Data for the mec2-1 strain (AID 157); settings: S. cerevisiae mec2-1 strain, at 50.0 µM, active compounds read high
Summary of the method: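 Readout is yeast growth inhibition, normalised to vehicle-treated controls, in the mec2-1 strain exposed to compound.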

[3] = NCI Yeast Anticancer Drug Screen. Data for the sgs1 mgt1 strain (AID 161);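 also: 0% = growth of cultures given vehicle only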; settings: S. cerevisiae sgs1 mgt1 strain, at 50.0 µM, active compounds read high
Summary of the method: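 Growth of a repair-deficient yeast mutant was monitored after compound treatment and expressed as inhibition relative to vehicle-treated cultures.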

[4] = NCI Yeast Anticancer Drug Screen. Data for the cln2 rad14 strain (AID 165);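 also: 0% = growth equal to vehicle treated cultures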; settings: S. cerevisiae cln2 rad14 strain, at 50.0 µM, active compounds read high
Summary of the method: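 Relative to vehicle controls, growth inhibition of compound-treated cln2 rad14 yeast was recorded.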

[5] = NCI Yeast Anticancer Drug Screen. Data for the bub3 strain (AID 167); settings: S. cerevisiae bub3 mutant strain, at 50.0 µM, active compounds read high
Summary of the method: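 Whole-cell yeast assay. The mutant strain was incubated with compounds, and growth inhibition was determined by comparison with vehicle-treated cells.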

[6] = NCI Yeast Anticancer Drug Screen. Data for the mlh1 rad18 strain (AID 175); settings: S. cerevisiae mlh1 rad18 strain growth inhibition; at 50.0 µM; active compounds read high
Summary of the method: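 Test agents were incubated with a yeast strain of defined genotype (DNA damage repair defect). Inhibition of growth was derived by comparison with vehicle-exposed cultures.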

Measured: growth inhibition

CC(=O)/C=C\C(=O)NNS(=O)(=O)c1ccc(C)cc1
inactive: [1] 20.6% | [2] 12.7% | [3] -1.75% | [4] 9.35% | [5] 34.1% | [6] 46.7%

O=C(C1SCCCS1)N(O)c1ccccc1OCc1ccccc1
inactive: [1] -3.85% | [2] -37.6% | [3] -22.8% | [4] -14.5% | [5] 0.95% | [6] -19.8%

CC1([N+](=O)[O-])COC2(CCCC2)OC1
inactive: [1] 26.4% | [2] 12.2% | [3] 4.75% | [4] -21.8% | [5] -12.9% | [6] 33.6%

O=S(=O)(C(c1ccccc1)C(O)(c1ccccc1)c1ccccc1)N1CCCC1 (stereo not drawn)
inactive: [1] 29.6% | [2] -0.45% | [3] 27.4% | [4] -21.8% | [5] 1.25% | [6] 22.6%

CC(=O)OCC(OC(C)=O)C(OC(C)=O)C(/C=C/[N+](=O)[O-])OC(C)=O (stereo not drawn)
inactive: [1] 9.9% | [2] 3.65% | [3] 2.4% | [4] -24.6% | [5] -3.4% | [6] -2.05%

N#CCCN1CCCC1=O
inactive: [1] -11.8% | [2] -7.55% | [3] -12.5% | [4] -22.4% | [5] 6% | [6] 6.15%

COC1/C=C/OC2(C)Oc3c(C)c(O)c4c(O)c(c(C5SCCS5)c(O)c4c3C2=O)NC(=O)/C(C)=C\C=C\C(C)C(O)C(C)C(O)C(C)C(O)C1C (stereo not drawn)
inactive: [1] 5.15% | [2] 19.1% | [3] -10.8% | [4] 4.85% | [5] 0% | [6] 36.9%

COc1ccc(C(=O)C(c2ccc(OC)cc2)C2(O)C(=O)Nc3ccc([N+](=O)[O-])cc32)cc1 (stereo not drawn)
inactive: [1] -7.65% | [2] 1.95% | [3] 6.2% | [4] 18.5% | [5] 5.65% | [6] 1.4%

COc1ccc(C(O)CNC(=O)c2ccccc2)cc1 (stereo not drawn)
inactive: [1] 11.7% | [2] -4.4% | [3] 12.5% | [4] -7.2% | [5] -2.15% | [6] -60%

CCOC(=O)c1ccc(N(CC(=O)O)S(=O)(=O)c2ccc(C)cc2)s1
inactive: [1] 17.5% | [2] -1% | [3] 2.5% | [4] 16.6% | [5] 0.85% | [6] -8.8%

O=c1n(-c2ccccc2)c(=O)n2n1C1C3C4C5C1C5C2C43 (stereo not drawn)
inactive: [1] -8.4% | [2] 8.95% | [3] 12.3% | [4] 5.85% | [5] 5% | [6] 12.8%

Fc1ccc2nncc(SCc3ccc(Cl)c(Cl)c3)c2c1
inactive: [1] -1% | [2] 0.15% | [3] 3.8% | [4] -11.2% | [5] 18.4% | [6] -2.05%

CON(C)C(C#N)=C(C#N)C#N
inactive: [1] 9.75% | [2] 1.85% | [3] 21.1% | [4] 7.05% | [5] 8.1% | [6] 25.2%

CC1c2ccccc2CC(CCN(C)C)c2ccccc21 (stereo not drawn)
inactive: [1] 8.1% | [2] -12.8% | [3] 34% | [4] 13.4% | [5] 28.6% | [6] -20.3%

CC1=NN(c2ccccc2)C(=O)CC1
inactive: [1] -3.65% | [2] -8.8% | [3] 26.5% | [4] 16.6% | [5] 16.3% | [6] 5.05%

Nc1nc(N)c(N=O)c(N)n1
inactive: [1] -10.9% | [2] -8.85% | [3] 0.6% | [4] 21% | [5] 3.5% | [6] 15.2%

OC1(c2ccccc2)C(c2ccccc2)=C(c2ccccc2)C(c2ccc(CCCCCCCCc3ccc(C4=C(c5ccccc5)C(O)(c5ccccc5)C(c5ccccc5)=C4c4ccccc4)cc3)cc2)=C1c1ccccc1 (stereo not drawn)
inactive: [1] -20.4% | [2] -3.95% | [3] -7.5% | [4] -28.1% | [5] -23.6% | [6] -9.15%

O=C1C2Nc3ccccc3N=C2OC1c1cccc([N+](=O)[O-])c1 (stereo not drawn)
inactive: [1] 16.3% | [2] 15.6% | [3] 22.9% | [4] 16.9% | [5] 20.6% | [6] 24.2%

COc1ccc(-c2cc(-c3ccccc3)n(C3OCC(OC(C)=O)C(OC(C)=O)C3OC(C)=O)c(=S)c2C#N)cc1 (stereo not drawn)
inactive: [1] 12.1% | [2] 18.9% | [3] -12.7% | [4] 4.55% | [5] -3.6% | [6] 32.4%

CCCCCCCCCCCCCCCC(=O)OCC1OC(n2cc(F)c(=O)[nH]c2=O)C(NC(=O)N(CCCl)N=O)C(O)C1O (stereo not drawn)
inactive: [1] -16.1% | [2] -31.8% | [3] -16.6% | [4] -2.1% | [5] -24.4% | [6] -23.1%

Cc1ccc(NC(=S)N2CCCCC2)cc1C
inactive: [1] -1.9% | [2] 13.2% | [3] 19.3% | [4] -19.2% | [5] 25.4% | [6] 15.4%

CCCCCCCCS(=O)(=O)N(C)C
inactive: [1] -18.6% | [2] -24.9% | [3] 0.4% | [4] -28.3% | [5] -31.1% | [6] -15.2%

CC(C(=O)O)C(C)(O)C(C)(C)C (stereo not drawn)
inactive: [1] -3.9% | [2] 1.05% | [3] -5.25% | [4] -37.4% | [5] 12.2% | [6] -6.95%

CCC(CC)COC(=O)c1ccccc1
inactive: [1] 0.95% | [2] -7.05% | [3] -3.75% | [4] -14.8% | [5] 17.2% | [6] -0.75%

Cc1ccc(Nc2ccc(O)cc2)cc1
inactive: [1] 40.4% | [2] -2.1% | [3] 29.5% | [4] -8.25% | [5] -10.8% | [6] 26%

Cc1c2oc3c(C)ccc(C(=O)NCCN4CCN(c5ccccc5)CC4)c3nc-2c(C(=O)NCCN2CCN(c3ccccc3)CC2)c(N)c1=O
inactive: [1] -4.7% | [2] 2.2% | [3] -8.5% | [4] -11.3% | [5] -3.9% | [6] -32.6%

COC(=O)/C=C\n1c(C)cc(=O)[nH]c1=O
inactive: [1] 2.9% | [2] 0.35% | [3] -5.5% | [4] -4.75% | [5] -2.8% | [6] -45.5%

COc1cc(Br)c2ncccc2c1
inactive: [1] 1.75% | [2] -0.6% | [3] 3.85% | [4] 4.05% | [5] 2.2% | [6] -14.5%

CC(C)(C)N=C1CC(C)(C)c2ccccc2C(=Nc2ccccc2)S1
inactive: [1] 23.2% | [2] 9.55% | [3] 24.8% | [4] 24.1% | [5] 8.3% | [6] 15.3%

Cc1cc(N)ccc1N=Nc1cc(S(=O)(=O)O)c2cccc(S(=O)(=O)O)c2c1
inactive: [1] -4.4% | [2] 22.1% | [3] -2.65% | [4] 3.95% | [5] 8.85% | [6] -4.55%

CCOC(=O)CC(=O)Cc1oc2c(C(C)=O)c(O)c(C)c(O)c2c1C
inactive: [1] -0.8% | [2] 7% | [3] -0.2% | [4] 6.05% | [5] 2.85% | [6] 14.8%

c1ccc(C(CCN2CC3CCC(CC3)C2)c2ccccc2)cc1
inactive: [1] 14.6% | [2] -21.4% | [3] -17.9% | [4] -22.6% | [5] -21.9% | [6] 22.6%

COc1cccc2c1C(CO)N1C(C#N)C3CC(C(=O)O)C(C1C2)N3C (stereo not drawn)
inactive: [1] 0.25% | [2] -5.9% | [3] -28.3% | [4] 3.4% | [5] 8% | [6] -2.45%

Cc1cc2c(c(O)c1-c1c(C)cc(O)c3c1C(=O)C=CC3=O)C(=O)C=CC2=O
inactive: [1] -7.1% | [2] -43.4% | [3] -8.5% | [4] -0.2% | [5] -27.9% | [6] -43.2%

Cc1cccc(N2CCN(c3ccc4nonc4c3[N+](=O)[O-])CC2)c1
inactive: [1] -5.05% | [2] -4.4% | [3] -9.9% | [4] -13% | [5] -13.9% | [6] -15.3%

CC(C)OCN1COCN=C1NC#N
inactive: [1] 38.2% | [2] 12.2% | [3] 23.1% | [4] 28.7% | [5] -10.4% | [6] 33%

C1=CCC(C(Nc2nncs2)Nc2nncs2)CC1 (stereo not drawn)
inactive: [1] 6.25% | [2] 3.95% | [3] 19.6% | [4] 7.05% | [5] -24.9% | [6] 9.25%

NNC(=O)C(=O)N/N=C1/CCCC1C(=O)CCC(=O)Nc1ccc(Cl)cc1 (stereo not drawn)
inactive: [1] -4% | [2] -14.2% | [3] 0% | [4] -0.2% | [5] 0.3% | [6] -6.9%
